Source: PubChem (National Center for Advancing Translational Sciences (NCATS))
ATXN2 expr inh – inhibitors of ATXN2 expression. HEK-293 ATXN2-luciferase reporter, luminescence, 24 h. Potency, µM (titrated, usually from 57 µM), for inactives: at the top dose activity change, negative = inhibition, most hits filed as inhibitors. actives 0.72% (n = 360,000); note: % is set by controls: 0 for no effect and ±100 for the full control effect; nearly all actives have a fitted effect of over 55% in size
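qHTS (up to 57 uM final) was run with 24 h compound exposure of reporter cells at 37 °C. Each well was multiplexed: SteadyGlo luminescence measured ATXN2-luciferase expression after a fluorogenic Gly-Phe-AFC viability readout (25 uM final).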
HepG2 tox – kills HepG2 cells in TGF-b inhibitor counter-screen | HepG2 CAGA-GFP viability, ATP luminescence, 18 h | Potency, µM (doses to about 46.1 µM), for the others: top-dose activity change, negative = cytotoxicity, most hits filed as cytotoxic | actives 0.76% (n = 410,000) | AID 588856
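CellTiter-Glo luminescence gave cytotoxicity after 18 hours at 37 degrees C. The cells were HepG2 CAGA-GFP in 1% FBS DMEM, stimulated with 500 pg/mL TGF-beta after compound addition. %Activity was normalised to no-cell wells (complete cell-killing) and DMSO (no toxicity), and curves were fitted and classified.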
TGFb SMAD3 inh – TGF-b pathway inhibition; actives 1.2% (n = 410,000); AID 588855; Potency, µM (series often up to 46.1 µM), for inactives: top-dose activity, negative = inhibition, usual class: inhibitors; HepG2 CAGA-GFP TGF-b/SMAD3 reporter, GFP fluorescence, 18 h; TGF-beta stimulated, 500 pg/mL final; note: % is set by controls: 0 for no effect and ±100 for the full control effect; nearly all actives have a fitted effect of over 65% in size
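Smad-responsive CAGA-GFP expression was quantified in HEPG2 cells exposed to compounds and 500 pg/mL final TGF-beta for 18 h at 37 degrees C; unstimulated wells defined full inhibition.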
ALOX12 inh – ALOX12 (human) lipoxygenase inhibition. P18054. purified 12hLO, xylenol orange hydroperoxide absorbance. Potency, µM (series often up to 108 µM), without a hit: at the top dose activity change, negative = inhibition, hits mostly inhibitors. actives 1.1% (n = 580,000). AID 1671190; note: % is set by controls: 0 for no effect and ±100 for the full control effect
Target sequence (P18054 whole entry, looked up): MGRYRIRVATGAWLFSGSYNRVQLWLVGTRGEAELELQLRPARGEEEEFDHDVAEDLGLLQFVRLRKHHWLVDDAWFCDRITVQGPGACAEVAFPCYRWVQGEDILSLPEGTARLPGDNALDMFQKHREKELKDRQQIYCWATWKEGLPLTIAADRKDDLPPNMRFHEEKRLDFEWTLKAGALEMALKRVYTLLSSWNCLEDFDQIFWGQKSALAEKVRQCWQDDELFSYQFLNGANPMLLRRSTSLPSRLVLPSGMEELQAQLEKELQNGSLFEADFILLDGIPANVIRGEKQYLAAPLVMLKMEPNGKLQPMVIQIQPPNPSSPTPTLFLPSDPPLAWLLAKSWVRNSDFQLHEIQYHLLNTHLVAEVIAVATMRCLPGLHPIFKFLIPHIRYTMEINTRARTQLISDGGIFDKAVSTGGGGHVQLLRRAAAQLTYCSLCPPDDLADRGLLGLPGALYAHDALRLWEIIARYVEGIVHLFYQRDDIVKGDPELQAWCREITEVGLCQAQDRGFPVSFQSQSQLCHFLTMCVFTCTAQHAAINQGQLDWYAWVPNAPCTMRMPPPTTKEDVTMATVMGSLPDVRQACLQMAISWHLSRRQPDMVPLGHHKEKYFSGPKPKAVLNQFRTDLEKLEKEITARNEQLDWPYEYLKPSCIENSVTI
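Hydroperoxide product was detected by ferrous iron/xylenol orange as the 573 to 405 nm absorbance ratio. Arachidonic acid at 40 uM (final) was turned over for 30 min at room temperature by 150 nM human 12hLO, pH 7.0 Hepes buffer, after 15 min compound preincubation.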
S2 tox – reduces viability in counter-screen for ATXN expression inhibitors; S2 cells (HEK-293 line with an ATXN2-luciferase reporter) viability, CellTiter-Fluor protease fluorescence, 24 h; Potency, µM (titrated, usually from 56.7 µM), hits mostly cytotoxic; actives 0.49% (n = 400,000); note: nearly all actives have a fitted effect of over 40% in size
Numbers without * were called inactive; i = inactive; u = inconclusive; x = not tested or not shown; ! = not active in a repeat; [ ] = another dose, or the depositor's remark. Only some compounds are listed: those with a hit (about 2.7% of all), similar ones and a draw of the others. Calls come from the whole dose curve; as a rule, active = well fitted curve in the direction sought with a large enough effect; inconclusive = small, poorly fitted or top-dose-only effect, or another doubt; inactive = no such curve, though single readings can be large; an effect the other way counts as inactive or inconclusive. Potency is the fitted concentration of half-maximal effect.

SMILES | ATXN2 expr inh | HepG2 tox | TGFb SMAD3 inh | ALOX12 inh | S2 tox
CCOc1ccc(CN2CCC(C(=O)N3CCN(c4ccccc4F)CC3)CC2)cc1OC | -13.1% | -26.5% | 9.4% | u | u
O=C(Nc1ccc2c(c1)OCCO2)C(=O)c1c[nH]c2ccc(Br)cc12 | x | x | x | -55.5% | x
COc1cc(/C=C2\SC(=S)N(C(Cc3ccccc3)C(=O)O)C2=O)ccc1O (configuration not stated) | x | 1.2% | -8.2% | 150.8% | 12.6µM*
C=C(C)CNC(=S)NNC(=O)CCn1c2ccc(Cl)cc2c2cc(Cl)ccc21 | -23.4% | -104.8% | u | 31.6µM* | u
CC1(S(=O)(=O)O)CC(=O)c2ccccc2C1=O (configuration not stated) | 25.1µM* | -102.7% | u | -20.5% | x
Cc1nc2ccccc2c(C)c1CC(=O)NCC(C)C | x | x | x | -2.0% | x
S=C(NCCSc1ccc(Cl)cc1)Nc1cccc(Cl)c1 | x | x | x | 35.5µM* | x
CS(=O)(=O)c1ccc(C2=C(c3ccccc3)C(=O)OC2)cc1 | -7.3% | -8.2% | 4.1% | -0.9% | i
C=C(C)CN(CC)C(=O)CCc1cccs1 | x | x | x | 0.5% | x
N#Cc1ccccc1NC(=O)CCN1CCCN(Cc2cccs2)CC1 | x | x | x | -3.7% | x
Cn1c(COc2cc(Cl)ccc2Cl)n[nH]c1=S | x | x | x | 50.1µM* | x
CCOC(=O)/C(C(N)=NC)=C(\O)c1ccccc1 | 1.6% | -0.1% | 13.7% | 0.0% | i
COc1ccccc1-c1nnc(SCc2ccccn2)n1C | -3.1% | -1.4% | 4.0% | -26.9% | i
Cc1c(CC(=O)NCCc2ccc(Cl)cc2)c(=O)oc2c(C)c(O)ccc12 | x | x | x | -6.9% | x
COc1ccc(/C=C2\C(=O)ON=C2c2ccccc2)cc1 | u | -42.6% | -29.7% | u | 20µM*
Cc1ccc(C(=O)/C=C/c2ccc(-c3ccccc3Cl)o2)cc1 | x | x | x | 7.08µM* | x
CC1CCc2c(cc(-c3ccccc3)n2-c2ccc(C(=O)NC(C)C)cc2)C1 (configuration not stated) | x | -1.2% | 7.94µM* | -10.2% | x
COCC(=O)N[C@H]1CO[C@H]2[C@@H]1OC[C@@H]2Nc1nccc(-c2ccc(OC)cc2)n1 | x | x | x | 38.7%[176 µM] | x
CC(C)(C)c1ccccc1NC(=O)COc1ncnc2ccccc12 | x | x | x | -55.8% | x
COc1cc(/C=C2\SC(=S)N(NC(=O)c3ccc(O)cc3)C2=O)ccc1O | 19.9% | -4.1% | 35.5% | 0.0% | x
O=[N+]([O-])c1ccc(S(=O)(=O)NN=Cc2ccc(Cl)c(Cl)c2)cc1 | -22.9% | 6.2% | 8.1% | 17.8µM* | i
CC(C)(c1ccccc1)c1ccc(OCCCNCCO)cc1 | -31.7% | -93.2% | -25.2% | -60.5% | u
Oc1ccc(/C=N/Nc2ccnc3cc(Cl)ccc23)cc1O | u | -41.2% | u | u | 31.6µM*
COc1ccc(Br)c(C(=O)OC(C)C(=O)Nc2c(C)n(C)n(-c3ccccc3)c2=O)c1 (configuration not stated) | x | x | x | -2.3% | x
CCn1nnc2cc(C(=O)Nc3nc(-c4ccc(NC(=O)C(C)(C)C)cc4)cs3)ccc21 | x | x | x | 28.1% | x
SMILES | ATXN2 expr inh | HepG2 tox | TGFb SMAD3 inh | ALOX12 inh | S2 tox
Cc1cccc(NC(=O)CSc2nc(N3CCOCC3)c3c(c2C#N)CCCC3)c1 | x | x | x | 4.0% | x
COc1ccc(NS(=O)(=O)c2cccc(-c3n[nH]c(=S)n3Cc3ccccc3)c2)cc1 | -0.7% | -1.4% | u | 31.6µM* | i
CS(=O)(=O)N1CCN(c2ccccc2NC(=O)c2ccc([N+](=O)[O-])o2)CC1 | -37.2% | -26.3% | u | 2.0% | u
Cc1cc(C2N=C(N)Nc3nc4ccccc4n32)c(C)n1-c1ccccc1Cl (configuration not stated) | -10.0% | -41.2% | 11.2µM* | u | i
Cc1cc(/C=C2\Sc3ccccc3N2C)cc(C)[n+]1CC1CCCO1 (configuration not stated) | 1.19µM* | -17.1% | 30.7% | -22.5% | x
CC(=O)C12CC3CC(C1)CC(C(=O)O)(C3)C2 | x | x | x | 20.7% | x
O=C1c2cccc(NCCCNCCO)c2C(=O)c2cccc(NCCCNCCO)c21 | 13.4µM* | -64.7% | 15.8µM* | 5.9% | x
NS(=O)(=O)c1ccc(CCC(=O)Nc2nc3c(s2)CCCC3)cc1 | x | x | x | -5.9% | x
Fc1ccc(-c2cnc([C@@H]3COCCN3Cc3cnc4ccccc4c3)[nH]2)c(F)c1 | x | x | x | 16.1%[176 µM] | x
O=c1[nH]c(=O)n([C@H]2C[C@H](O)[C@@H](CO)O2)cc1C(F)(F)F | 2µM*! | -13.1% | -5.7% | 12.1% | i
CCOc1cc(/C=C2/NC(=O)NC2=O)cc(Cl)c1OCc1ccc(F)cc1 | x | x | x | -3.0% | x
Nc1nc(Nc2ccccc2)nc2ccccc12 | 45.8% | -57.0% | 5.9% | u | i
Cn1ccsc1=NC(=O)c1ccc([N+](=O)[O-])o1 | -4.5% | -75.3% | 28.2µM* | -23.8% | i
CCCCN1CC(c2nc3ccccc3n2CCCCOc2c(C)cccc2C)CC1=O (configuration not stated) | 22.4µM* | -118.0% | u | -10.9% | u
CN(C)Cc1c(O)ccc2c(=O)c(-c3ccc(Cl)cc3)coc12 | 3.0% | 0.8% | 16.6% | u | i
Cc1cccc(C)c1-c1ccc(CN2C(CC(C)C)C(=O)N(Cc3cn(CC4CCCCC4)nn3)CCS2(=O)=O)cc1 (configuration not stated) | u | 11.2µM* | u | -85.5% | 35.5µM*
C/C(=N\NC(=O)c1c(Cl)cnn1C)c1ccc(NC(=O)c2ccncc2)cc1 | -21.6% | 10µM* | 4.0% | -2.2% | i
COCCNc1nc2cc(-c3cccc(C(F)(F)F)c3)sc2c(=O)n1C | 7.9% | -3.6% | -4.0% | 7.9% | i
Cc1ccc(C)c(/C=C/C(=O)c2ccc(O)cc2)c1 | x | x | x | -21.8% | x
CCOc1ccc(CCN2C(=S)N([C@@H](CC(C)C)CN3CCCC3CN3C(=S)NC[C@@H]3CC(C)C)C[C@@H]2Cc2ccccc2)cc1 (some centres not stated) | 1.7% | -33.9% | -24.8% | 14.1µM* | i
CCc1ccc(/C=C(/CC(=O)O)c2nc3ccccc3s2)cc1 | x | x | x | -6.4% | x
C#CCOCCOCCOCCNc1nc(N2CCN(C(=O)CCCCCCCCCCNC(=O)Cn3cc(CCCCCN)nn3)CC2)nc(N2CCN(C(=O)CCCCCCCCCCNC(=O)[C@H]([C@@H](C)CC)n3cc(CCCCN=C(N)N)nn3)CC2)n1 | 20µM* | -101.6% | u | x | 15.8µM*
C[C@H](CO)N1C[C@H](C)[C@@H](CN(C)Cc2ccc(Cl)c(Cl)c2)Oc2c(NC(=O)Cc3ccccc3)cccc2C1=O | 28.2µM* | -17.7% | u | -13.8% | 14.1µM*
O=S(=O)(NCC(c1cccs1)S(=O)(=O)c1ccccc1)c1ccc(F)cc1 (configuration not stated) | x | -59.4% | 3.98µM* | -17.8% | x
CCn1cc(C(=O)N2CCN(c3cccc(Cl)c3)CC2)c(=O)c2cc(S(=O)(=O)N3CCC(C)CC3)ccc21 | u | -32.3% | 12.6µM* | u | u
S=C1SCN(Cc2ccco2)CN1Cc1ccco1 | -0.7% | -67.1% | u | 97.4% | u
